Screens: PubChem BioAssay, several laboratories
Sampled rows, rich in hits. Any-hit rate of the full collection: about 6.2%.
GRIN3A LBD mod: modulates the human NR3A ligand-binding domain; Tm shift relative to glycine control, % at 25 µM; 340,000 compounds, 2.5% hits; AID 1259313; NR3A LBD differential scanning fluorimetry, Tm shift; 0% = protein alone, 100% = glycine-bound protein;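 active = melting temperature shift of at least 10% of the positive control shift, at one fixed dose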
AHR activator: human AHR activation. P35869. 320,000 compounds, 2.5% hits. activation, % at 5 µM. AHR-responsive luciferase reporter cells, luminescence; in the data active = activation above about 47%;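 note: 0% = vehicle wells and 100% = reference agonist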
NTR1 ag: agonists of human neurotensin receptor NTR1; P30989; NTR1-U2OS beta-arrestin-GFP spot imaging, agonist mode; activation, % at 20 µM; 330,000 compounds, 0.17% hits; AID 493036;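 active = activation at or above 40% of the spot to cytoplasm intensity ratio, with at least 20 cells analyzed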;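 note: 0% = DMSO without peptide and 100% = 100 nM NTR1 peptide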
Target sequence (P30989 whole entry, looked up): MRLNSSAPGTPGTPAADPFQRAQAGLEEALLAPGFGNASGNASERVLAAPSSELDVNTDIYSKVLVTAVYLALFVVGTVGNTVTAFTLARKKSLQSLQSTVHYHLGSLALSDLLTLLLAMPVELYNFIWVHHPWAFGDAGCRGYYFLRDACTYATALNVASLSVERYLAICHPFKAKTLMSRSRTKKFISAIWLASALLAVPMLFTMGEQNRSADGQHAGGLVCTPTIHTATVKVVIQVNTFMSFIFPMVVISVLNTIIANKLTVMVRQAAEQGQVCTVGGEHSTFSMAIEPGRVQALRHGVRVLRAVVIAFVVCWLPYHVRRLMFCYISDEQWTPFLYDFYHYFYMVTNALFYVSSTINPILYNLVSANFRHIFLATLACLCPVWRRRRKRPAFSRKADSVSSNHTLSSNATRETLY
H9c2 protect: modulators protecting cardiomyocytes from myocardial damage; H9c2 cardiomyocytes, H2O2 injury protection, ATPLite, 2 h; protection from H2O2 cell death, % at 20 µM; 360,000 compounds, 0.63% hits; AID 588492;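 active = compounds giving at least 50% protection of heart cells from peroxide-induced death in the single-dose screen, raw or plate-pattern-corrected value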;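 note: 0% = DMSO wells with peroxide and 100% = DMSO wells without peroxide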
AI-2 QS modul: modulators of Vibrio harveyi AI-2 quorum sensing system; AID 2094; Vibrio harveyi JMH597 AI-2 luminescence/OD600 ratio, 9 h; stronger effect = lower value; strain lacks LuxN and CqsS sensors; 0 = neutral-control median; activity change, % at 7.5 µM; 300,000 compounds, 0.4% hits; in the data active = activity change below about -75%, passing the limit was not always enough;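 note: luminescence divided by OD600 gain over 9 h not by final OD600 alone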
Mot1-301 SUMO: inhibitors of SUMOylation pathway: yeast Mot1-301 growth rescue. growth rescue, % at 18.8 µM. 320,000 compounds, 1% hits. S. cerevisiae Mot1-301 growth rescue, ATP luminescence, 38.5C; percent above DMSO median, 100 means doubled;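 active = every valid replicate shows activation above 250% relative to neutral control wells; inactive = the rest, any valid replicate at or below 250%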;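 note: OY570 slx delta 5 strain wells were the positive control but not used for scaling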
* marks the source's active call; other numbers are inactive results; x = no result given.

SMILES | GRIN3A LBD mod | AHR activator | NTR1 ag | H9c2 protect | AI-2 QS modul | Mot1-301 SUMO
COn1c(-c2ccccc2)nc2ccc(Cl)cc21 | 0 | 4 | 3 | -7 | -7 | 33
C=CCOc1ccc(/C=N/NC(=O)c2cc3c(OC)cc(OC)cc3[nH]2)cc1 | 6 | 68* | 8 | 26 | 15 | 42
Cc1cc(C)nc(NC(=O)c2ccc(OC(C)C)cc2)n1 | -1 | 49* | 0 | -8 | 31 | 284*
O=C1Nc2ccccc2SC1c1ccccc1Cl (stereo unspecified) | -4 | x | x | -12 | x | x
Cc1cc(C(=O)N/N=C/c2c(C)n(C)c3ccccc23)n[nH]1 | 0 | 77* | 5 | 34 | -2 | -3
NC(=O)c1cccnc1Oc1ccccc1 | -1 | -3 | 0 | 1 | 12 | 350*
COc1ccc(-c2sc3cc4c(cc3c2C#CC2(N)CCCCC2)OCO4)cc1 | -5 | 66* | 16 | -12 | x | 33
CC1=NN(c2ccccc2)C(=O)C1=Cc1ccccc1 | x | x | x | 1 | x | x
COc1ccc(CCNC(=O)Cn2nnc(-c3cccc(OC)c3OC)n2)cc1OC | 4 | 2 | 0 | 4 | 9 | 31
COc1cccc(-c2nc(CS(=O)(=O)CC(=O)N3CCN(c4ccccn4)CC3)c(C)o2)c1 | 5 | 57* | -1 | 4 | 1 | 2
O=C(Nc1ccc([N+](=O)[O-])cc1)c1ccc(S(=O)(=O)N2CCCC2)cc1 | 11* | -1 | 1 | -7 | 22 | -1
CC(OC(=O)C1CCN(c2ccc(C(F)(F)F)cn2)CC1)C(=O)Nc1cccc([N+](=O)[O-])c1 (stereo unspecified) | 8 | 1 | 4 | -13 | x | 6
COc1ccc(C(=O)NC2CC2)cc1OC1CCN(Cc2cnn(C)c2C)CC1 | 3 | x | 0 | 6 | 22 | -9
CCn1nc(NC(=O)c2ccncc2)c2cc3cccc(C)c3nc21 | -1 | 32 | 3 | 18 | 11 | -3
COc1cc(OC)cc(C(=O)N(CCCN2C(=O)c3cccc4cccc(c34)C2=O)c2cccc(OC)c2)c1 | -2 | 103* | 2 | -3 | -3 | 16
CSc1cccc(NC(=O)c2ccc(NC3=NC4CS(=O)(=O)CC4S3)cc2)c1 (stereo unspecified) | 28* | 4 | -1 | 4 | 11 | -21
Oc1nc(Nc2ccccc2)sc1/C=C1\C=Nc2ccccc21 | 27* | 147* | 16 | 4 | 45 | 24
O=C(CSc1nc2ccccc2o1)NCc1ccc2c(c1)OCO2 | -1 | 70* | 2 | -14 | 11 | -6
O=C(Oc1ccc2c(=O)c(Cl)coc2c1)c1cccnc1 | -1 | 1 | -2 | 21 | 34 | -1
COc1ccc(NC(=O)CCN2C(=O)C3CC=C(Cl)CC3C2=O)cc1 (stereo unspecified) | 32* | -2 | 4 | -6 | 4 | 0
Cn1c(=N)n(CC(=O)c2ccccc2)c2ccccc21 | -3 | 40 | 1 | -20 | 45 | -7
Cc1onc(-c2c(F)cccc2Cl)c1C(O)c1ccc(F)cc1 (stereo unspecified) | 11* | 0 | 0 | 4 | 1 | 340
COc1ccc(-c2sc3ccccc3c2/C=C/c2ccc(N)cc2)cc1 | -2 | 54* | 12 | -12 | x | -4
CCCCCCCC/C=C\CCCCCCCC(=O)NCCc1ccc(O)c(O)c1 | -1 | -4 | 7 | 67* | x | 4
Cc1ccc(NS(=O)(=O)c2ccc(NC(=O)c3cccs3)cc2)cc1 | 20* | 3 | 1 | -15 | 19 | 3
CCc1ccc(-n2c(SCC(=O)Nc3ccc(C(=O)O)cc3)nnc2-c2ccncc2)cc1 | -1 | -1 | 3 | x | 16 | -9
CCc1nnc(NS(=O)(=O)c2ccc(N=Cc3c(C)[nH]n(-c4cccc(Cl)c4)c3=O)cc2)s1 | 20* | 8 | -2 | -12 | -10 | -6
COc1cc(/C=C2\SC(=O)N(c3ccc(Cl)cc3)C2=O)cc([N+](=O)[O-])c1O | 14* | x | x | -9 | x | x
Cc1ccccc1NC(=O)c1sc(NC(=O)C2CC2)nc1C | 4 | 4 | -1 | 5 | -10 | -20
